Laboratory results reported in the supplement of paper PMC13380429.

Test system: Vero E6 infected with SARS-CoV-2
Assay: inhibition of SARS-CoV-2 cytopathic effect; higher = more antiviral protection, active = above 15
Conditions: 48 h

Measured: inhibition of SARS-CoV-2 cytopathic effect

O=C1NCC2(CCN(CCc3ccccc3)CC2)O1 [fenspiride]
inactive: 1 nM -2.77% | 8.33 nM -1.55% | 100 nM 2.18% | 833.33 nM 0.71% | 10000 nM 0.43%

O=c1c(O)c(-c2ccc(O)cc2)oc2cc(O)cc(O)c12 [kaempferol]
inactive: 1 nM -3.6% | 8.33 nM 12% | 100 nM -1.58% | 833.33 nM 1.56% | 10000 nM 11.2%

CC(C)(C)c1[nH]cnc1/C=c1\[nH]c(=O)/c(=C/c2ccccc2)[nH]c1=O [plinabulin]
inactive: 1 nM 0.88% | 8.33 nM 3.39% | 100 nM -1.75% | 833.33 nM 0.24% | 10000 nM 2.48%

C[C@@H]1CN(c2c(F)c(F)c3c(=O)c(C(=O)O)cn(C4CC4)c3c2F)C[C@H](C)N1 [orbifloxacin]
inactive: 1 nM -6.82% | 8.33 nM -2.82% | 100 nM -5.64% | 833.33 nM -4.29% | 10000 nM -4.52%

CN[C@@H](C)[C@H]1[C@H](O)C[C@@]2(C)[C@@H]3CC[C@H]4C(C)(C)[C@@H](NC)CC[C@@]45C[C@@]35CC[C@]12C [cyclovirobuxin-D]
inactive: 1 nM -0.38% | 8.33 nM 2.73% | 100 nM 3.9% | 833.33 nM 2.48% | 10000 nM -7.38%

CCCn1c(=O)[nH]c2nc(-c3ccc(S(=O)(=O)O)cc3)[nH]c2c1=O
inactive: 1 nM 0.98% | 8.33 nM -0.31% | 100 nM -0.83% | 833.33 nM 0.97% | 10000 nM 0.55%

NS(=O)(=O)c1cc2c(cc1Cl)NC(C1CC3C=CC1C3)NS2(=O)=O (stereo not given) [cyclothiazide]
inactive: 1 nM 2.43% | 8.33 nM 0.31% | 100 nM 3.55% | 833.33 nM -0.08% | 10000 nM -1.44%
